Reference: PubChem BioAssay (EPA / NIEHS)
Results filed as inconclusive are left out. The source made the active and inactive calls. How the source made its calls: active means hit-call score of the fitted dose curve at least 0.9, where 1 is the maximum; inconclusive means response in the unintended direction; inactive means score below 0.9.

Key:
[1] = target: human Sirtuin 1 (SIRT1), SIRT1 (gene 23411) (UniProt Q96EB6); experiment: NVS_ENZ_hSIRT1: NovaScreen (NVS) Enzymatic Assay for human Sirtuin 1 (SIRT1) (AID 2283219)
In short: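 Cell-free recombinant SIRT1 with a fluorescent substrate; substrate and product separated by electrophoretic mobility shift and read by fluorescence intensity, 1 h after dosing. Primary screen at 25 uM in duplicate; hits re-run in concentration-response up to 50 uM, relative to DMSO.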

[2] = target: human Protein Tyrosine Phosphatase Non-receptor Type 6 (PTPN6), PTPN6 (gene 5777) (UniProt P29350); experiment: NVS_ENZ_hPTPN6: NovaScreen (NVS) Enzymatic Assay for human Protein Tyrosine Phosphatase Non-receptor Type 6 (PTPN6) (AID 2283210)
In short: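 Recombinant human PTPN6 from SF9 cells, enzyme activity followed by fluorescence after mobility-shift separation of substrate and product at 1.33 h. Chemicals first tested at a single 25 uM in duplicate, then confirmed across concentration series; loss of signal relative to DMSO.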

[3] = target: human Protein Tyrosine Phosphatase Receptor Type M (PTPRM), PTPRM (gene 5797) (UniProt P28827); experiment: NVS_ENZ_hPTPRM: NovaScreen (NVS) Enzymatic Assay for human Protein Tyrosine Phosphatase Receptor Type M (PTPRM) (AID 2283215)
In short: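 Read-out is fluorescence after electrophoretic separation of substrate and product, taken 1.33 h post-dosing with recombinant enzyme. Compounds screened at 25 uM in duplicate, then concentration series for actives; activity as signal loss relative to DMSO.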

[4] = target: rabbit Imidazoline 2 Central (I2C), CKB (gene 100009085) (UniProt P00567); experiment: NVS_ENZ_rabI2C: NovaScreen (NVS) Enzymatic Assay for rabbit Imidazoline 2 Central (I2C) (AID 2283228)
In short: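 Rabbit brain membranes, cell-free; readout by filter-based scintillation counting 1.5 hours after dosing, loss of signal vs DMSO. Initial duplicate test at 25 uM, then concentration-response with 50 uM top concentration.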

[5] = target: human SRC Proto-Oncogene, Non-receptor Tyrosine Kinase (SRC), SRC (gene 6714) (UniProt P12931); experiment: NVS_ENZ_hSRC: NovaScreen (NVS) Enzymatic Assay for human SRC Proto-Oncogene, Non-receptor Tyrosine Kinase (SRC) (AID 2283223)
In short: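 Compounds passing 30% inhibition at 25 uM (duplicate) were titrated to a top concentration of 50 uM. Enzyme activity read by fluorescence with mobility-shift substrate/product separation after 1 h; DMSO baseline.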

[6] = target: human Sirtuin 2 (SIRT2), SIRT2 (gene 22933) (UniProt Q8IXJ6); experiment: NVS_ENZ_hSIRT2: NovaScreen (NVS) Enzymatic Assay for human Sirtuin 2 (SIRT2) (AID 2283217)
In short: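 Single-point duplicate screen at 25 uM, then concentration-response (max 50 uM) for chemicals passing threshold. Enzyme activity of recombinant human SIRT2 measured after 1 hr by fluorescence with mobility-shift separation of product; DMSO baseline.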

[7] = target: human Sirtuin 3 (SIRT3), SIRT3 (gene 23410) (UniProt Q9NTG7); experiment: NVS_ENZ_hSIRT3: NovaScreen (NVS) Enzymatic Assay for human Sirtuin 3 (SIRT3) (AID 2283222)
In short: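 Cell-free enzyme assay with recombinant protein and fluorescent substrate, product separated by electrophoretic mobility shift; read 1 hour after dosing. Screened in duplicate at 25 uM, then singleton concentration-response up to 50 uM; loss of signal versus DMSO.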

[8] = target: human Vascular Endothelial Growth Factor Receptor 2 (VEGFR2), KDR (gene 3791) (UniProt P35968); experiment: NVS_ENZ_hVEGFR2: NovaScreen (NVS) Enzymatic Assay for human Vascular Endothelial Growth Factor Receptor 2 (VEGFR2) (AID 2283230)
In short: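 Cell-free recombinant VEGFR2 kinase, fluorescent substrate with electrophoretic mobility-shift separation; read 1 h after dosing. Screened at 25 uM in duplicate, hits to concentration-response up to 50 uM; loss-of-signal versus DMSO.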

[9] = target: rat Constitutive Nitric Oxide Synthase (CNOS), Nos1 (gene 24598) (UniProt P29476); experiment: NVS_ENZ_rCNOS: NovaScreen (NVS) Enzymatic Assay for rat Constitutive Nitric Oxide Synthase (CNOS) (AID 2283236)
In short: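 Single 25 uM duplicate screen, then concentration series to 50 uM for chemicals meeting threshold. Rat brain membrane-derived CNOS activity detected radiometrically by filtration and scintillation counting, 1 h after compound addition; DMSO as baseline.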

[10] = target: bovine Dopamine Receptor (DR), Non-selective Binding, DRD1 (gene 281125) (UniProt Q95136); experiment: NVS_GPCR_bDR_NonSelective: NovaScreen (NVS) G Protein-Coupled Receptor Assay for bovine Dopamine Receptor (DR), Non-selective Binding (AID 2283241)
In short: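 Filter-based radioligand binding with bovine striatal membrane, incubated 1 h; DMSO as negative baseline. Initial duplicate single-point test at 25 uM preceded concentration series for actives.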

[11] = target: human Protein Tyrosine Phosphatase Non-receptor Type 9 (PTPN9), PTPN9 (gene 5780) (UniProt P43378); experiment: NVS_ENZ_hPTPN9: NovaScreen (NVS) Enzymatic Assay for human Protein Tyrosine Phosphatase Non-receptor Type 9 (PTPN9) (AID 2283209)
In short: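 Sf9-expressed enzyme in a cell-free assay, fluorescence read 1.33 h after dosing with mobility-shift separation of substrate and product. Tested at 25 uM in duplicate, then up to 50 uM; signal loss versus DMSO.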

[12] = target: human Vascular Endothelial Growth Factor Receptor 1 (VEGFR1), FLT1 (gene 2321) (UniProt P17948); experiment: NVS_ENZ_hVEGFR1: NovaScreen (NVS) Enzymatic Assay for human Vascular Endothelial Growth Factor Receptor 1 (VEGFR1) (AID 2283226)
In short: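 Kinase activity of recombinant human VEGFR1 was read by fluorescence after electrophoretic separation of product from substrate, 1 h post-dosing; initial duplicate single-point testing at 25 uM, followed by concentration-series follow-up, with DMSO as baseline.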

[13] = target: human Vascular Endothelial Growth Factor Receptor 3 (VEGFR3), FLT4 (gene 2324) (UniProt P35916); experiment: NVS_ENZ_hVEGFR3: NovaScreen (NVS) Enzymatic Assay for human Vascular Endothelial Growth Factor Receptor 3 (VEGFR3) (AID 2283229)
In short: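 Chemicals first run in duplicate at 25 uM, with actives re-tested in concentration series to a top of 50 uM. Recombinant VEGFR3 activity measured after 1 h via fluorescence with mobility-shift product separation; inhibition fitted relative to DMSO.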

[14] = target: sheep Cyclooxygenase-1 (Cox1), PTGS1 (gene 443551) (UniProt P05979); experiment: NVS_ENZ_oCOX1: NovaScreen (NVS) Enzymatic Assay for sheep Cyclooxygenase-1 (Cox1) (AID 2283239);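 further: actives reduce cyclooxygenase activity so potencies are for inhibitors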
In short: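 Ovine seminal vesicle extract; absorbance (colorimetric) enzyme read-out at 0.66 h post-dose. Primary: single conc 25 uM, duplicate. Follow-up: concentration series on actives. Activity = signal loss vs DMSO baseline.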

[15] = target: human Rho Associated Coiled-coil Containing Protein Kinase 1 (ROCK1), ROCK1 (gene 6093) (UniProt Q13464); experiment: NVS_ENZ_hROCK1: NovaScreen (NVS) Enzymatic Assay for human Rho Associated Coiled-coil Containing Protein Kinase 1 (ROCK1) (AID 2283214)
In short: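 Compounds first run in duplicate at 25 uM against recombinant human ROCK1, then followed in concentration series. Kinase activity was read 1 h post-dosing by fluorescence with mobility-shift separation, as signal loss relative to DMSO.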

[16] = target: human Protein Tyrosine Phosphatase Receptor Type B (PTPRB), PTPRB (gene 5787) (UniProt P23467); experiment: NVS_ENZ_hPTPRB: NovaScreen (NVS) Enzymatic Assay for human Protein Tyrosine Phosphatase Receptor Type B (PTPRB) (AID 2283211)
In short: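 Recombinant human PTPRB with a fluorescent substrate, product separated by electrophoretic mobility shift; read 1 h after dosing. Primary screen in duplicate at 25 uM; actives then retested in concentration series; loss of signal versus DMSO.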

[17] = test system: bovine Angiotensin II Receptor Type 2 (AT2), gene 407157; experiment: NVS_GPCR_bAT2: NovaScreen (NVS) G Protein-Coupled Receptor Assay for bovine Angiotensin II Receptor Type 2 (AT2) (AID 2283240)
In short: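 Radioligand displacement on bovine cerebellar membranes, 1 hour incubation, filter-based scintillation counting; loss of signal vs DMSO. Duplicate single-point screen at 25 uM, then concentration-response to 50 uM maximum.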

[18] = target: human Protein Tyrosine Phosphatase Receptor Type F (PTPRF), PTPRF (gene 5792) (UniProt P10586); experiment: NVS_ENZ_hPTPRF: NovaScreen (NVS) Enzymatic Assay for human Protein Tyrosine Phosphatase Receptor Type F (PTPRF) (AID 2283213)
In short: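 Cell-free fluorescence enzyme assay with recombinant protein and substrate; product separated by electrophoretic mobility shift. Read 1 h after dosing, single 25 uM duplicate screen, then concentration-response up to 50 uM; loss of signal vs DMSO.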

[19] = target: human Tropomyosin Receptor Kinase A (TRKA), NTRK1 (gene 4914) (UniProt P04629); experiment: NVS_ENZ_hTrkA: NovaScreen (NVS) Enzymatic Assay for human Tropomyosin Receptor Kinase A (TRKA) (AID 2283224)
In short: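 Compounds were screened at 25 uM in duplicate, then concentration series to a 50 uM top for those meeting threshold (e.g. 30% inhibition). Enzyme was recombinant human TrkA, incubated 1 h. Product formation was quantified by fluorescence after mobility-shift separation.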

Sequence of sheep Cyclooxygenase-1 (Cox1), PTGS1 (gene 443551) (P05979 whole entry, looked up): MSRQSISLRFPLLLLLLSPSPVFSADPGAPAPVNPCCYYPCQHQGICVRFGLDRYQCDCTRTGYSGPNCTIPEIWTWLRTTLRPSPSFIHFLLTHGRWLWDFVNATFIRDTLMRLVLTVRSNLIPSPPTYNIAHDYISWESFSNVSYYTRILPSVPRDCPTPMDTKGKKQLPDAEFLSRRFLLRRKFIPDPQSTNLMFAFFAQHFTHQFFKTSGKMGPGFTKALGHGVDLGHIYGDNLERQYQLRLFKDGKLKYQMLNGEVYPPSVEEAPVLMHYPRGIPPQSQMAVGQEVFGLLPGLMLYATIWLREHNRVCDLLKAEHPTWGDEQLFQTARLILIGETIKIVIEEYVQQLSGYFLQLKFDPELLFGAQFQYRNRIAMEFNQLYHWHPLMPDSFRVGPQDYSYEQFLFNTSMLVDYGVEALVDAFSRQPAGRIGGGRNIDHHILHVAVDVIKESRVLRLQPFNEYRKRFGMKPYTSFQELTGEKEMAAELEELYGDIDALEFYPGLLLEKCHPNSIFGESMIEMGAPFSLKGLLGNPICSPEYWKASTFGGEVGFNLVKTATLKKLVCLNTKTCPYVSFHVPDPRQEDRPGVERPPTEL
Sequence of human Sirtuin 1 (SIRT1), SIRT1 (gene 23411) (Q96EB6 whole entry, looked up): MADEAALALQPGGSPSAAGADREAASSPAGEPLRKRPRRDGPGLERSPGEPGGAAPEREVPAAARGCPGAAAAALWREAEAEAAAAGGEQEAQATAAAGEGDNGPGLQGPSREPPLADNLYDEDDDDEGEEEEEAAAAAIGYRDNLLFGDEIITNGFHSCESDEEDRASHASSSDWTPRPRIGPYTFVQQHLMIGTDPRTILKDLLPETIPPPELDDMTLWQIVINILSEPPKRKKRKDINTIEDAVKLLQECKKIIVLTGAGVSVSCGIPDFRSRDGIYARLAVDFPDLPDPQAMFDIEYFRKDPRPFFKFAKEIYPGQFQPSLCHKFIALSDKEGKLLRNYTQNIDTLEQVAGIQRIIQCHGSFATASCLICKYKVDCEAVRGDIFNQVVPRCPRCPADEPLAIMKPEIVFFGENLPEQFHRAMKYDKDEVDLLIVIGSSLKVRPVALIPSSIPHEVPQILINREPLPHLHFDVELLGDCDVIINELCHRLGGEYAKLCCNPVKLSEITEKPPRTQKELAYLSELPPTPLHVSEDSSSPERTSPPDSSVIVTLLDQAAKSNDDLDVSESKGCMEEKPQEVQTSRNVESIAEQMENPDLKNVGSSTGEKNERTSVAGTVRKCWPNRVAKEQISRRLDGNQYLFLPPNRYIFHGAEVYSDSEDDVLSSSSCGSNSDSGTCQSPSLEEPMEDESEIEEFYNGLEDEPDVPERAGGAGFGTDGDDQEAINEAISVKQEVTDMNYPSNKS
Sequence of human Rho Associated Coiled-coil Containing Protein Kinase 1 (ROCK1), ROCK1 (gene 6093) (Q13464 whole entry, looked up): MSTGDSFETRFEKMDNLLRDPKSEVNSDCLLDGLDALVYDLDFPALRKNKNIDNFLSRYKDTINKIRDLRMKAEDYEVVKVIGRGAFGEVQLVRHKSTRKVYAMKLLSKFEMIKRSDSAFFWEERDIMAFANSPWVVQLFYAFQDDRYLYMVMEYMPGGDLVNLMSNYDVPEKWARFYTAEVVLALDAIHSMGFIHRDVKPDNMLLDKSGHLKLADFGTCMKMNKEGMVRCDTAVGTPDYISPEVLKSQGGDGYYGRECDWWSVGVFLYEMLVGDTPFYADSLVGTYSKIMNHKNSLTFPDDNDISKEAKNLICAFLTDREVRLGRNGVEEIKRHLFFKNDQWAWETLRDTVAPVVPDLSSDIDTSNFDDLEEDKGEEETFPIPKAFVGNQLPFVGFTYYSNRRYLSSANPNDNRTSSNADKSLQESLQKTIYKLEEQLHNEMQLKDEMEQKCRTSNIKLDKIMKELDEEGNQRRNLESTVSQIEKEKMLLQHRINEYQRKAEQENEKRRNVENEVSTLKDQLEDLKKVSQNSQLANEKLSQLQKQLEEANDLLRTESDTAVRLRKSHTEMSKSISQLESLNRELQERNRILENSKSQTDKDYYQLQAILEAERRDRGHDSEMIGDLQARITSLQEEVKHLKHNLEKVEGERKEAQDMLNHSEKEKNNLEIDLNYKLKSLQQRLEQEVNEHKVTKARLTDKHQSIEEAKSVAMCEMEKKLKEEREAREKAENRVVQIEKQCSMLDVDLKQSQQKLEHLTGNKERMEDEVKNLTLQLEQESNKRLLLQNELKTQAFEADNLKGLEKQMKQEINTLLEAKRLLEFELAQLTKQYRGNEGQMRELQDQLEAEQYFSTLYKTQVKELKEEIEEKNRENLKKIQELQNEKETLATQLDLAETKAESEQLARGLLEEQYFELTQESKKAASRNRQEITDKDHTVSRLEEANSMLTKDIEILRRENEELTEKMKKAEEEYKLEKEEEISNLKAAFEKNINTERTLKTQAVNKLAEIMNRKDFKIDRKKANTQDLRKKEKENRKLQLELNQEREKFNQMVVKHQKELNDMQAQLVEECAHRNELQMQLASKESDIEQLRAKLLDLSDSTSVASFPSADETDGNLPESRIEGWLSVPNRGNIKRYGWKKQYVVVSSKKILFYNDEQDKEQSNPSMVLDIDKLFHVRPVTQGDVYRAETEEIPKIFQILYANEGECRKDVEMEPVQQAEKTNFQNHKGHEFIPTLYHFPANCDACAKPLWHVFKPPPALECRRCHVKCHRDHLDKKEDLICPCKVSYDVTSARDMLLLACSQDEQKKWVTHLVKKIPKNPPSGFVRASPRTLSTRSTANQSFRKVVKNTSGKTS
Sequence of human Protein Tyrosine Phosphatase Non-receptor Type 6 (PTPN6), PTPN6 (gene 5777) (P29350 whole entry, looked up): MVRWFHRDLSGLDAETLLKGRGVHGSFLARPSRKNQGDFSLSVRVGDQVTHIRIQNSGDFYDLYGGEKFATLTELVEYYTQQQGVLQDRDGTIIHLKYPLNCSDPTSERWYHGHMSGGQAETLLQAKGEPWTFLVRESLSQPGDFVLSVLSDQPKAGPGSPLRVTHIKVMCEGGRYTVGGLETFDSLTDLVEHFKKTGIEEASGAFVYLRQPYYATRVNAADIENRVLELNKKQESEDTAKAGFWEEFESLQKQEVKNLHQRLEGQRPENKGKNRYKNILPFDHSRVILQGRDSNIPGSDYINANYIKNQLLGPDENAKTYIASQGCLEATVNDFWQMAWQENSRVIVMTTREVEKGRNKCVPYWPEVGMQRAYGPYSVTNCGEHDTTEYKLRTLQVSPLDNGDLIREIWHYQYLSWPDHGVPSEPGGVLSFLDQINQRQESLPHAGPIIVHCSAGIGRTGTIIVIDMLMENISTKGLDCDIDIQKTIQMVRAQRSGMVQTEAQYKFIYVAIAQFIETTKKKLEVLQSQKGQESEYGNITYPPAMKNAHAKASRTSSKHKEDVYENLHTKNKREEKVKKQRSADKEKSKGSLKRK
Sequence of human Sirtuin 2 (SIRT2), SIRT2 (gene 22933) (Q8IXJ6 whole entry, looked up): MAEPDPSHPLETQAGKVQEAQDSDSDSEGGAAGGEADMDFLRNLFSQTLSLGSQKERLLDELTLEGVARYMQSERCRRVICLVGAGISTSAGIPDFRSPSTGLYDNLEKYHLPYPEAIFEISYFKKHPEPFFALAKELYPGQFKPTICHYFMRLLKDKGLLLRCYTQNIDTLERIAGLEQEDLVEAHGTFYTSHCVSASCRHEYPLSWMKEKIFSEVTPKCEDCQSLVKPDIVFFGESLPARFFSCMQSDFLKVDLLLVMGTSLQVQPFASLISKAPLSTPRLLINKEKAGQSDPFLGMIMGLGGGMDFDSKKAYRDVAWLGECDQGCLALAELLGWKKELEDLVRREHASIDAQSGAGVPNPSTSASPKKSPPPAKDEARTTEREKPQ
Sequence of human Protein Tyrosine Phosphatase Non-receptor Type 9 (PTPN9), PTPN9 (gene 5780) (P43378 whole entry, looked up): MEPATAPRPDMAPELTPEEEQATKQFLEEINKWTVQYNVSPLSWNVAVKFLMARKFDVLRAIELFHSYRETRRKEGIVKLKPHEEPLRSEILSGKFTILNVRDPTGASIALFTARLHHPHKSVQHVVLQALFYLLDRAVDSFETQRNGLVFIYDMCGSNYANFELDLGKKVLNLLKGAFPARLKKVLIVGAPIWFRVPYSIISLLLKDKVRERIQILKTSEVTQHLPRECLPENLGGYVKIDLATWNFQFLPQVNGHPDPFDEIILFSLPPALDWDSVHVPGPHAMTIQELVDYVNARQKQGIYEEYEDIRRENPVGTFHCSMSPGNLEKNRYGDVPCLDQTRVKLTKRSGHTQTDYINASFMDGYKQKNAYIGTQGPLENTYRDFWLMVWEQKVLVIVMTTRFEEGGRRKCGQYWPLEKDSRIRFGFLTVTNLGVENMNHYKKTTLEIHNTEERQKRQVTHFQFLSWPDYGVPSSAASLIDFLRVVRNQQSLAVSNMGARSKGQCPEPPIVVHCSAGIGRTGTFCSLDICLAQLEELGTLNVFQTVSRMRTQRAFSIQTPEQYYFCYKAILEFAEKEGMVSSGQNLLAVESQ
Sequence of rabbit Imidazoline 2 Central (I2C), CKB (gene 100009085) (P00567 whole entry, looked up): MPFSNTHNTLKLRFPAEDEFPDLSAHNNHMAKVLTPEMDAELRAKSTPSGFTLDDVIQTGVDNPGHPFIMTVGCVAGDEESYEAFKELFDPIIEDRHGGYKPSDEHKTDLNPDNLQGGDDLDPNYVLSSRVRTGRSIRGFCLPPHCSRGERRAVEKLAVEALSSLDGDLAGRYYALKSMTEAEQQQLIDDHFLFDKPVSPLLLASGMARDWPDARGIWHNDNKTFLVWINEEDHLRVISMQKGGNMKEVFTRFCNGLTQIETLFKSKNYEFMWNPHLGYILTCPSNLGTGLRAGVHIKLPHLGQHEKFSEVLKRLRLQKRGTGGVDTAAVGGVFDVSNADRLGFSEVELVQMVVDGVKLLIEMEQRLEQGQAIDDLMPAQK

Nc1cccc(N)c1
outcome [1]: inactive

O=C1CCCCCN1
outcome [2]: inactive

Nc1ccc(Nc2ccccc2)cc1
AC50 [3]: 15.8 µM (active) | AC50 [4]: 4.76 µM (active)

Clc1nc(Cl)c(Cl)c(Cl)c1Cl
outcome [5]: inactive

O=P(OC(CCl)CCl)(OC(CCl)CCl)OC(CCl)CCl
outcome [3]: inactive

COc1cccc(-c2ccc(/C=C\CN3CCCCCC3)cc2Cl)c1
AC50 [6]: 16.6 µM (active) | AC50 [7]: 3.06 µM (active) | AC50 [4]: 22.6 µM (active) | outcome [8]: inactive | AC50 [9]: 29.9 µM (active) | AC50 [10]: 36.4 µM (active)

Cc1c(-c2cccnc2)c2ccccc2n1CCCCC(=O)O
outcome [6]: inactive

CCCCC(CC)COC(=O)c1ccc(C(=O)OCC(CC)CCCC)cc1 (stereo unspecified)
outcome [11]: inactive

CC[C@H](C)C(=O)O[C@H]1C[C@@H](C)C=C2C=C[C@H](C)[C@H](CC[C@@H]3C[C@@H](O)CC(=O)O3)[C@H]21
outcome [11]: inactive | outcome [6]: inactive | outcome [7]: inactive | outcome [12]: inactive | outcome [13]: inactive | outcome [8]: inactive | AC50 [14]: 34.3 µM (active)

COCCOCCOCCOC
outcome [15]: inactive | outcome [14]: inactive

CC(C)c1cccc(C(C)C)c1N1C(=O)c2ccc(O)cc2C1=O
outcome [16]: inactive | outcome [12]: inactive | outcome [13]: inactive | AC50 [14]: 2.48 µM (active)

CNS(=O)(=O)c1cc(C(=O)N2CCC(CCN3C4CCC3CC(n3c(C)nc5ccccc53)C4)(c3cccc(F)c3)CC2)c(Cl)cc1F (stereo unspecified)
outcome [6]: inactive | outcome [17]: inactive

O=C(O)CCN(C1(C(=O)NO)CCCC1)S(=O)(=O)c1ccc(Oc2ccc(F)cc2)cc1
outcome [15]: inactive

O=C(O)c1cccc(Oc2ccccc2)c1
outcome [11]: inactive | outcome [16]: inactive | outcome [18]: inactive | outcome [3]: inactive | outcome [1]: inactive | outcome [19]: inactive | outcome [13]: inactive

O=C1OC(=O)C2C3C=CC(C3)C12 (stereo unspecified)
outcome [11]: inactive | outcome [2]: inactive | outcome [14]: inactive

CN(C)c1ccc(Cc2ccc(N(C)C)cc2)cc1
outcome [11]: inactive | outcome [2]: inactive

COC(=O)c1c(Cl)c(Cl)c(C(=O)OC)c(Cl)c1Cl
outcome [15]: inactive | outcome [13]: inactive

Oc1ccc2c(c1)-c1ccccc1C2
outcome [1]: inactive | outcome [14]: inactive
